# Measured values published in PubChem BioAssay (NCATS).
# Inconclusive results are not listed. The source made the active and inactive calls. Calls come from the whole dose curve; as a rule, active = well fitted inhibition curve with a large enough effect; inconclusive = small, poorly fitted or top-dose-only effect; inactive = flat fitted curve, though single readings scatter.
# Assay: BET inhibitor-based combinations targeting novel dependencies in MECOM-rearranged (r) AML: AML-191 cell line (AID 2202236; note: nearly all actives have a fitted effect of over 35% in size)
# Settings: AML-191 viability, CellTiter-Glo luminescence, 48 h; series mostly up to 46 µM
# How it was run: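 Viability of cells (500 per well) is scored by luminescent CellTiter-Glo at 48 hr post-dosing. Eleven-point titrations are normalized to DMSO and empty controls and reduced to AUC values.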
# Potency is the fitted concentration of half-maximal effect.
row,SMILES,Potency
1,COc1cc(N2CCC(N3CCN(C)CC3)CC2)ccc1Nc1ncc(Cl)c(Nc2ccccc2S(=O)(=O)C(C)C)n1,10.5 µM (active)
2,CC(=O)N(O)CCCCCNC(=O)CCC(=O)N(O)CCCCCNC(=O)CCC(=O)N(O)CCCCCN,8.33 µM (active)
3,CC(C)[C@H](C(=O)Nc1ccc(C(=O)NO)cc1)c1ccccc1,0.662 µM (active)
4,O=C(NCC1CCCCN1)c1cc(OCC(F)(F)F)ccc1OCC(F)(F)F (stereo unspecified),inactive
5,Clc1ccccc1CN1CCc2sccc2C1,inactive
6,COc1ccc(-c2cc3nccn3c(Nc3ncccc3C(N)=O)n2)cc1OC,8.33 µM (active)
7,Cc1cc2c(C(C)C)c(O)c(O)c(C=O)c2c(O)c1-c1c(C)cc2c(C(C)C)c(O)c(O)c(C=O)c2c1O,9.34 µM (active)
8,CC(C)n1nc(-c2cc3cc(O)ccc3[nH]2)c2c(N)ncnc21,0.934 µM (active)
9,Cc1nc(N)sc1-c1ccnc(Nc2ccc(N3CCOCC3)cc2)n1,7.42 µM (active)
10,Cc1coc2c1C(=O)C(=O)c1c-2ccc2c1CCCC2(C)C,inactive
11,CCCOc1ccc2nc(NC(=O)OC)[nH]c2c1,0.263 µM (active)
